Data on 87 compounds can be found in PubChem BioAssay AID504803 (The Scripps Research Institute Molecular Screening Center, 2011).

In all, about 340,000 compounds went through this assay and about 1,700 (0.5%) were called active. The sample holds actives, similar compounds and a random draw of the others, so the mix is not that of the screen. Values without a mark were called inactive. Cut-off read from the data, not from the text of the source: active = inhibition above about 36%; inactive = the rest.

In the assay the target is Serine protease HTRA1 (Homo sapiens) (UniProt Q92743). The assay can be described thus: HTRA1 serine protease inhibitors, primary screen, biochemical, fluorescence polarization, HTS (AID 504803).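 Note: 0% = enzyme with DMSO and 100% = wells lacking enzyme.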 The note with it: recombinant HTRA1, FP-rhodamine activity-based probe, at 5.96 µM, active compounds read high. A general note: Fluorescence polarisation rises when a labelled molecule tumbles more slowly, as on binding a larger partner.
Serine protease HTRA1 (Homo sapiens), sequence (Q92743 whole entry, looked up): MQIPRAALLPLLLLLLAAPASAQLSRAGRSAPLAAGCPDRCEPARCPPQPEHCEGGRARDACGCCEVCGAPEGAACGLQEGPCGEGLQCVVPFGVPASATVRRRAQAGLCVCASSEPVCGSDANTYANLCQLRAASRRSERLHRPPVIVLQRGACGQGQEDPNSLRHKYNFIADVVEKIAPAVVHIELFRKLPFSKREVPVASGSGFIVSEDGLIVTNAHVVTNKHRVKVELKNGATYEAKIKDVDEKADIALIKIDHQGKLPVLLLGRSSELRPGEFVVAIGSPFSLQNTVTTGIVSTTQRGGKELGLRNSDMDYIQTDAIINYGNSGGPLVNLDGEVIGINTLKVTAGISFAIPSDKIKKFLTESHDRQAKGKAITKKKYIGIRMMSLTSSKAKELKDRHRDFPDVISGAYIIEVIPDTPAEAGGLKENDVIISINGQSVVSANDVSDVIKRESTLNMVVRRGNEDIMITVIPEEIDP
As for `COc1ccc(N2CCN(C3CC(=O)N(c4ccc5c(c4)OCCO5)C3=O)CC2)cc1` (configuration not stated), the inhibition is 4.17%.

Take `CC(=O)N/N=C(\C)c1ccc(Br)cc1Br`: the inhibition was 2.26%.

In the case of `Cc1ccc(/C=N/NC(=S)NC2CCCCC2)o1`, the inhibition is 5.44%.

Turning to `Oc1ccc(C2Nc3cccc4cccc(c34)N2)cc1`, the inhibition was 22.9%.

On to `Cc1cccc(N2CCN(c3ccc(NC(=O)/C=C\C(=O)O)cc3)CC2)c1`, for which the inhibition was 52% (active).

On to `Cc1cc(-c2csc(N)n2)c(C)n1Cc1ccccc1`, for which the inhibition is 37.6% (active).

`COc1cccc(NC(=O)CN(C)C(=O)c2cc(Cl)nc3ccccc23)c1`: the inhibition is 0.82%.

Regarding `Nc1cccc(OCCCCCOc2cccc(N)c2)c1`, the inhibition is 3.94%.

Regarding `CCOc1ccc(CCNC(=O)COC(=O)c2ccc(C)c(S(=O)(=O)N3CCOCC3)c2)cc1OCC`, the inhibition is -2.04%.

Turning to `COc1ccc(Nc2ccc3ccccc3c2)cc1`, the inhibition was 24.9%.

Turning to `CCOc1ccc(CCN2C(=O)c3cccnc3C2=O)cc1OCC`, the inhibition is -1.21%.

In the case of `O=C(N/N=C\c1cccnc1)c1cc(-c2ccccc2)nc2c(Cl)cccc12`, the inhibition was -44%.

In the case of `CN1CCN(c2ccncc2S(=O)(=O)N2CCCC2)CC1`, the inhibition was 3.56%.

Regarding `c1ccc(CNCc2ccc(CNCc3ccccc3)cc2)cc1`, the inhibition was 2.32%.

In the case of `CC(C)CC1C(=O)N(Cc2cn(Cc3ccco3)nn2)CCS(=O)(=O)N1Cc1ccc(-c2ccc(Cl)c(Cl)c2)cc1` (configuration not stated), the inhibition is -109%.

As for `COc1ccc(CN2C(=O)C(CC(=O)NCCCCc3ccccc3)CC(C(=O)N3CCOCC3)=C2C)cc1` (configuration not stated), the inhibition was 5.2%.

`CC(C)n1cnc2c(NCc3ccccc3)cc(OCC3CCN(C)CC3)cc21`: the inhibition was 40.1% (active).

On to `COc1cccc(/C=N/Nc2ccc(S(=O)(=O)Nc3ccccc3C(=O)O)cc2[N+](=O)[O-])c1O`, for which the inhibition is 40.5% (active).

Consider `COC(=O)c1ccccc1N=NNc1ccc([N+](=O)[O-])cc1`, for which the inhibition was 3.36%.

Regarding `CCOc1cc(/C=N/NC(=O)c2ccncc2)cc(Br)c1O`, the inhibition is 3.19%.

With `CCOc1c2ccc(C(=O)NCc3ccc(OC(F)(F)F)cc3)cc2nn1C`, the inhibition was -3.97%.

Take `COc1c(O)cc2oc(-c3ccc(O)c(O)c3)cc(=O)c2c1O`: the inhibition is 25.7%.

`CCc1nnc(SCc2cccc(F)c2)nc1CC`: the inhibition is -3.55%.

For `CSc1ncnc2c1ncn2CCCNCc1ccco1`, the inhibition is 8.47%.

In the case of `O=C(CSc1ccc(Cl)cc1)NC1CC1`, the inhibition was 1.09%.

As for `N#CC1(Nc2ccc3c4c(cccc24)CC3)CCCCC1`, the inhibition was 33.2%.

Turning to `Clc1ccc(CSc2nnc3c(n2)[nH]c2ccccc23)cc1`, the inhibition was -20.7%.

For `CC1(c2cccc(N)c2)OCCO1`, the inhibition was 4.7%.

As to `O=C(Nc1cc(S(=O)(=O)N2CCOCC2)ccc1Cl)c1cc(=O)c2ccccc2o1`, the inhibition was -4.07%.

Turning to `CC(=N\NC(=O)c1cc(Br)ccc1O)/C(=N/O)C(=O)Nc1ccccc1`, the inhibition was 46.1% (active).

For `CCCn1c(N)c(C(=O)CSc2nnc(Cc3cccs3)n2C2CC2)c(=O)[nH]c1=O`, the inhibition was 3%.

As to `CNC(=S)NNC(=O)c1oc2nc(-c3ccccc3)cc(-c3ccco3)c2c1N`, the inhibition is 51.7% (active).

As for `COc1ccc(NS(=O)(=O)c2cc(NC(=O)CC(=O)c3ccc([N+](=O)[O-])cc3)ccc2C)cc1`, the inhibition was 45.4% (active).

For the compound `Cc1ccc(Nc2nc(-c3ccc(O)cc3O)cs2)nc1`, the inhibition was 37.1% (active).

Consider `Cc1cc(C(=O)COC(=O)C2CC2)c(C)n1-c1ccc(F)cc1`, for which the inhibition was 4.47%.

With `COCOCCn1cc(CN2CCS(=O)(=O)N(Cc3ccc(-c4cccc(N(C)C)c4)cc3)C(CC(C)C)C2=O)nn1` (configuration not stated), the inhibition was 1.08%.

For `O=C(NCc1nnnn1-c1ccc(Cl)cc1)c1ccc([N+](=O)[O-])o1`, the inhibition was 2.97%.

On to `CC(C)CNC(=O)C(=O)Nc1ccc(N(C)C)cc1`, for which the inhibition was 7.37%.

On to `CC1=C(C(=O)N2CCOCC2)CC(CC(=O)NCc2ccco2)C(=O)N1Cc1ccc(F)cc1` (configuration not stated), for which the inhibition was 4.18%.

As for `CCCCCNC(=O)C1c2ccccc2Oc2ccccc21`, the inhibition is 0.55%.

As to `C[C@H]1CN([C@@H](C)CO)C(=O)CCCn2cc(nn2)CO[C@@H]1CN(C)S(=O)(=O)c1ccc(-c2ccccc2)cc1`, the inhibition was -3.19%.

Consider `CCOC(=O)C[C@H]1c2ccc(C(F)(F)F)cc2S(=O)(=O)N1c1ccccc1`, for which the inhibition is -13.4%.

As to `Oc1ccc(CNc2ccccc2O)cc1`, the inhibition was 52.1% (active).

For the compound `O=C1CSC(=S)N1/N=C/c1ccc(O)c([N+](=O)[O-])c1`, the inhibition is 13.7%.

Regarding `COc1ccc(NC(=O)N(C)C[C@H]2Oc3ncc(C#C[C@@H](C)O)cc3C(=O)N([C@H](C)CO)C[C@H]2C)cc1`, the inhibition is 6%.

For the compound `C[C@H]1CN([C@@H](C)CO)C(=O)CCCn2cc(nn2)CO[C@@H]1CN(C)S(=O)(=O)c1cccs1`, the inhibition is 4.51%.

As to `O=C1c2ccccc2C(=O)c2c1cccc2N1CCN(Cc2ccccc2)CC1`, the inhibition was 62% (active).

Take `COc1cc(C(=O)OCCCN2CCOCC2)cc(OC)c1OC`: the inhibition was -2.46%.

For `Cc1noc(C)c1S(=O)(=O)N(C)C[C@H]1OCCCC[C@@H](C)Oc2ccc(NC(=O)CCCN(C)C)cc2C(=O)N([C@H](C)CO)C[C@@H]1C`, the inhibition is 1.73%.

For `O=C1CC(NNc2ccccc2)C(=O)N1c1cccc(Cl)c1` (configuration not stated), the inhibition is -8.57%.

In the case of `COc1ccc(CNC(=O)/C(C#N)=C/c2cccc(OC)c2OC)cc1`, the inhibition is -5.58%.

Take `C[C@H](CO)N1C[C@H](C)[C@@H](CN(C)C(=O)c2cccc(F)c2)Oc2cc(-c3cncnc3)ccc2S1(=O)=O`: the inhibition is 2.58%.

`COc1ccc(/C=C/C(=O)c2cc(Br)ccc(=O)c2O)cc1`: the inhibition is 61% (active).

Turning to `C[C@H]1CN([C@@H](C)CO)C(=O)CCCn2nncc2CO[C@@H]1CN(C)Cc1ccc(Oc2ccccc2)cc1`, the inhibition is -3.08%.

As for `O=c1ccc2c(-c3ccccc3S(=O)(=O)O)c3ccc(O)c(O)c3oc-2c1O`, the inhibition is 37.8% (active).

For `COCOCCn1cc(CN2CCS(=O)(=O)N(Cc3ccc(-c4ccc(OC)cc4)cc3)C(CC(C)C)C2=O)nn1` (configuration not stated), the inhibition was -16.7%.

For `Cc1cccc(N2CCN(C(=O)c3ccccc3NC(=O)C3CCCCC3C(=O)O)CC2)c1` (configuration not stated), the inhibition is 2.87%.

Consider `COc1cc(C)cc(CN2CCC(Cc3ccccc3)CC2)c1O`, for which the inhibition was 4.82%.

For `COc1ccc2c(c1)CCCO[C@]21O[C@H](CCO)C[C@H](O)[C@H]1O`, the inhibition was -2.62%.

For the compound `CCC(CO)Oc1cc(NC(=O)c2cccc3ccccc23)c2ncn(C(C)C)c2c1` (configuration not stated), the inhibition is -25%.

With `NS(=O)(=O)c1ccc(CNC(=O)c2cc(S(=O)(=O)N3CCOCC3)ccc2N2CCCC2)cc1`, the inhibition is 0.13%.

Consider `Nc1nonc1-n1nnc(C(=O)N/N=C/c2c[nH]c3ccccc23)c1-c1ccccc1`, for which the inhibition is -3.11%.

As to `C=C(C)CNC(=S)N/N=C/c1ccccc1OCC(=O)O`, the inhibition was 4.14%.

For `O=c1[nH]c(/C=C/c2cccc(Br)c2)nc2ccccc12`, the inhibition was -1.32%.

On to `NNc1cccc(C=Cc2ccccc2)cc1=O`, for which the inhibition was 61.4% (active).

With `CN(Cc1c(F)cccc1Cl)C(=O)COC(=O)Cn1cnc2ccccc2c1=O`, the inhibition is 2.48%.

As for `O=C(COC(=O)CCc1c[nH]c2ccccc12)Nc1cccc(Cl)c1`, the inhibition is -2.43%.

Take `Cc1ccc([C@H]2N[C@]3(CCCN(CC4CCCCC4)C3=O)[C@H]3C(=O)N(Cc4ccccc4)C(=O)[C@@H]23)cc1`: the inhibition was -16.8%.

`C[C@@H]1CN([C@@H](C)CO)S(=O)(=O)c2ccc(C#Cc3cccc(F)c3)cc2O[C@H]1CN(C)S(=O)(=O)c1cn(C)cn1`: the inhibition was -25.7%.

With `CC(C)CCC(=O)Nc1cc(S(=O)(=O)N2CCOCC2)ccc1N1CCCC1`, the inhibition is -0.61%.

`Cc1c(CC(=O)N2CCN(C(=O)C3COc4ccccc4O3)CC2)c(=O)oc2c(O)c(O)ccc12` (configuration not stated): the inhibition is 51.5% (active).

In the case of `O=C(NCCc1cccc(F)c1)C1CC(O)CN1C(=O)Nc1ccccc1` (configuration not stated), the inhibition is 0.16%.

Take `CCCCN1CC(C)(C)[C@H](CC(=O)Nc2ccc(Br)cc2)C1=O`: the inhibition is -7.94%.

With `COc1ccc(CN2C(=O)C(CC(=O)NC3CCCCC3)CC(C(=O)N3CCOCC3)=C2C)cc1` (configuration not stated), the inhibition is 9.07%.

Turning to `O=C(CN1CCN(Cc2ccccc2)CC1)NC(c1ccccc1)c1ccccc1`, the inhibition is -2.99%.

Turning to `Cc1cc(Nc2ccccc2)n(C(=O)c2ccc(N)cc2)n1`, the inhibition is -10.8%.

For the compound `Cc1ccc(NS(=O)(=O)c2ccc(N/N=C/c3ccccc3OCC(=O)O)c([N+](=O)[O-])c2)c(C)c1`, the inhibition was 37.7% (active).

For the compound `O=C(CCCN1C(=O)C(c2ccccc2)Oc2cccnc21)Nc1ccccc1Br` (configuration not stated), the inhibition is -5.83%.

As for `O=C(O)C1=C(C(=O)O)C2CCC1C2`, the inhibition is 9.01%.

As to `C#CCN(C[C@@H]1[C@@H](OC(=O)NC2CC2)[C@@H](OC(=O)NC2CC2)Cn2c(=O)ccc(=O)n21)S(=O)(=O)c1ccc(C)cc1`, the inhibition was -1.46%.

As to `COc1ncnc2c1ncn2CCCNCCN1CCOCC1`, the inhibition was 0.71%.

As for `O=C(OCc1ccccc1)N1CCC2CC1c1ccc(-c3ccc4c(c3)OCO4)cc12` (configuration not stated), the inhibition was -25%.

Turning to `CCOC(=O)Cc1ncccc1C(=O)Nc1ccc(OC(F)(F)F)cc1`, the inhibition is -0.74%.

As to `COc1cccc2c(O)cc(=O)n(C)c12`, the inhibition was -0.49%.

Regarding `CN1c2ccc(C=O)c3c(C=O)ccc(c23)N(C)C1(C)C`, the inhibition was 53.2% (active).

As for `C[C@@H]1CN([C@H](C)CO)S(=O)(=O)c2ccc(C#C[C@@H](C)O)cc2O[C@@H]1CN(C)Cc1ccc(-c2ccccc2)cc1`, the inhibition is -54%.

With `COc1ccc(NC(=O)COC(=O)C2COc3ccccc3O2)cc1` (configuration not stated), the inhibition was -2.75%.

In general, inhibition refers to the drop in the measured response relative to a control, in per cent.
